Laboratory results: PubChem BioAssay (NCATS)
Values joined by “and” are separate entries in the source; they are usually repeats but may differ in a detail not shown here. Equal entries are not always repeated. Records with an inconclusive call do not appear. Active and inactive are the calls of the source. Unless noted, the call rests on the fitted dose curve; in most records, active means well fitted curve in the direction sought with a large enough effect; inconclusive means small, poorly fitted or top-dose-only effect, or another doubt; inactive means no such curve, though single readings can be large; an effect the other way counts as inactive or inconclusive.

What was measured:
[1] = Cell Viability - HepG2 (AID 433; calls by dose curve;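 further: potency means the concentration at half of the fitted maximal effect; potency for ATP loss meaning cytotoxicity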); details: qHTS
How it was run: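 Cytotoxicity is scored as loss of intracellular ATP in HepG2 cells exposed to compounds for 40 h. Concentration-response curves, normalized to DMSO and 100 uM tamoxifen, give AC50 values.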

[2] = Cell Viability - Mesenchymal (AID 546); details: mesenchymal cells viability, qHTS; activity change, negative = cytotoxicity: at 91.7 µM (top of the series);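 further: cells exposed to compound for 40 hours before reading; 0% = DMSO only and -100% = 100 µM tamoxifen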
How it was run: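 Normal human renal glomerulus-derived kidney mesenchymal cells, 1000 per well in complete medium, were treated with compounds for 40 hr at 37 °C. Viability was read as intracellular ATP by CellTiter-Glo luminescence; AC50 values came from Hill-equation fits of qHTS concentration-response data.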

[3] = Cell Viability - LYMP1-003 - Assay at 40 hr (AID 964); details: LYMP1-003 lymphoblastoid viability; series mostly up to 92.2 µM; further: on the % scale 0 is the no-effect control and ±100 the full control effect; nearly all actives have a fitted effect of over 60% in size
How it was run: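 LYMP1-003 human lymphoblastoid cells, 2500/well, preincubated 5 h at 37 C, then treated with compound for 40 h at 37 C. Intracellular ATP read by CellTiter-Glo luminescence after 30 min at room temperature; AC50 from Hill-equation fits.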

[4] = Cell Viability - LYMP2-013 (AID 970); details: LYMP2-013 lymphoblastoid cells viability; series mostly up to 92.2 µM;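 further: 0% = DMSO only and full inhibition = tetraoctylammonium bromide control; nearly all actives have a fitted effect of over 55% in size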
How it was run: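 Human lymphoblastoid LYMP2-013 cells, 2500/well, treated 24 h at 37 C in complete medium; viability as intracellular ATP by CellTiter-Glo luminescence after 30 min. AC50 from Hill fits of qHTS concentration-response.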

[5] = Cell Viability - LYMP2-017 (AID 972); details: LYMP2-017 lymphoblastoid cell viability; series mostly up to 92.2 µM; further: on the % scale 0 is the no-effect control and ±100 the full control effect; nearly all actives have a fitted effect of over 55% in size
How it was run: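 LYMP2-017 human lymphoblastoid cells (2500/well) settled 5 hr at 37 C, then exposed to compound 24 hr at 37 C in complete medium. Viability taken as intracellular ATP by CellTiter-Glo luminescence after 30 min at RT; AC50 from Hill fits.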

[6] = Cell Viability - LYMP2-021 (AID 974); details: LYMP2-021 lymphoblastoid cells viability; series mostly up to 92.2 µM;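 further: compound exposure lasts 24 hours at 37 °C; on the % scale 0 is the no-effect control and ±100 the full control effect; nearly all actives have a fitted effect of over 55% in size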
How it was run: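 Human lymphoblastoid LYMP2-021 cells, 2500/well in complete medium, treated 24 hours at 37 C. Intracellular ATP by CellTiter-Glo luminescence (30 min, RT); AC50 from Hill fits of concentration-response.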

[7] = Cell Viability - LYMP2-023 (AID 975); details: LYMP2-023 lymphoblastoid cell viability; series mostly up to 92.2 µM;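 further: cellular ATP measured by luciferase luminescence as viability proxy; plate controls were DMSO only for no effect and 92 µM tetraoctylammonium bromide control for full effect; nearly all actives have a fitted effect of over 55% in size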
How it was run: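 LYMP2-023 human lymphoblastoid cells, 2500/well, preincubated 5 hr at 37 C, then compound-treated 24 hr at 37 C in complete medium. CellTiter-Glo luminescence (ATP) after 30 min at room temperature; AC50 from Hill-equation fits; tetraoctylammonium bromide positive control.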

[8] = Cell Viability - LYMP2-025 (AID 976); details: LYMP2-025 lymphoblastoid cell viability; series mostly up to 92.2 µM;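 further: plate controls were DMSO only for no effect and tetraoctylammonium bromide control for full effect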
How it was run: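 Human lymphoblastoid LYMP2-025 cells, 2500/well, exposed 24 h at 37 C in complete medium in 1536-well qHTS. Viability as cellular ATP by CellTiter-Glo luminescence; AC50 from Hill fits of concentration-response data.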

[9] = Cell Viability - LYMP2-002 (AID 977); details: LYMP2-002 lymphoblastoid cell viability, qHTS; series mostly up to 92.2 µM;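 further: plate controls were DMSO only for no effect and 92 µM tetraoctylammonium bromide for full effect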
How it was run: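 Luminescent ATP readout (CellTiter-Glo, 30 min room temperature) after 24 h compound exposure at 37 C of a human lymphoblastoid line, 2500 cells/well. AC50 values derived by standard Hill fitting of qHTS concentration-response data.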

[10] = Cell Viability - LYMP2-012 (AID 982); details: LYMP2-012 lymphoblastoid cell viability qHTS; series mostly up to 92.2 µM
[11] = Cell Viability - LYMP2-014 (AID 983); details: LYMP2-014 lymphoblastoid cells, viability qHTS; series mostly up to 92.2 µM;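 further: plate controls were DMSO only for no effect and 92 µM tetraoctylammonium bromide for full effect; nearly all actives have a fitted effect of over 50% in size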
How it was run: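 LYMP2-014 human lymphoblastoid cells, 2500/well, treated 24 h at 37 C in complete medium; viability by CellTiter-Glo ATP luminescence after 30 min at room temperature. AC50 from Hill fits of qHTS concentration-response; tetraoctylammonium bromide positive control.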

[12] = Cell Viability - LYMP2-016 (AID 984); details: LYMP2-016 lymphoblastoid cell viability, qHTS; series mostly up to 92.2 µM
How it was run: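 Acute toxicity in a Coriell human lymphoblastoid line is scored as loss of intracellular ATP over 24 h of treatment in complete medium. CellTiter-Glo signal is fitted across concentrations with the Hill equation to give AC50.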

[13] = Cell Viability - LYMP2-018 (AID 985); details: LYMP2-018 lymphoblastoid cells, viability (qHTS); series mostly up to 92.2 µM;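 further: compound exposure lasted 24 hr at 37 °C; plate controls were DMSO only for no effect and tetraoctylammonium bromide at 92 µM for full effect; nearly all actives have a fitted effect of over 50% in size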
How it was run: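 Human lymphoblastoid LYMP2-018 cells, 2500/well, settled 5 hr at 37 C then exposed to compound 24 hr at 37 C; intracellular ATP measured by CellTiter-Glo luminescence. AC50 from Hill-equation concentration-response fits.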

[14] = Cell Viability - LYMP2-020 (AID 986); details: series mostly up to 92.2 µM
How it was run: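 Human lymphoblastoid LYMP2-020 cells (2500/well) preincubated 5 h at 37 C, then treated 24 h at 37 C. Viability measured as intracellular ATP by CellTiter-Glo luminescence after 30 min at room temperature; AC50 from Hill fits.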

[15] = Cell Viability - LYMP2-022 (AID 987); details: LYMP2-022 lymphoblastoid cell viability; series mostly up to 92.2 µM
How it was run: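 LYMP2-022 lymphoblastoid cells (2500/well, complete medium) were treated with compounds for 24 hours at 37 C; intracellular ATP was then read by CellTiter-Glo luminescence after 30 min at room temperature. AC50 values were derived from Hill-equation fits.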

[16] = Cell Viability - LYMP2-024 (AID 988); details: LYMP2-024 lymphoblastoid cell viability; series mostly up to 92.2 µM;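 further: plate controls were DMSO only for no effect and 92 µM tetraoctylammonium bromide for full effect; nearly all actives have a fitted effect of over 60% in size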
How it was run: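 Human lymphoblastoid LYMP2-024 cells (2500/well) rested 5 hr, then treated with compound for 24 hr at 37 C in complete medium. Viability was measured as intracellular ATP by CellTiter-Glo luminescence. AC50 values came from Hill-equation fits.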

[17] = Cell Viability - LYMP1-002 - Assay at 40 hr (AID 994); details: LYMP1-002 lymphoblastoid cell viability; series mostly up to 92.2 µM;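 further: 0% = DMSO only and full inhibition = 92 µM tetraoctylammonium bromide; nearly all actives have a fitted effect of over 60% in size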
How it was run: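 LYMP1-002 human lymphoblastoid cells (2500/well, complete medium) were treated with compounds for 40 hr at 37 C. Intracellular ATP was measured by CellTiter-Glo luminescence, and AC50 values came from Hill-equation fits of concentration-response data; tetraoctylammonium bromide was the positive control.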

[18] = qHTS assay for small molecule antagonists of retinoid X receptor alpha signaling (AID 588546; active means well fitted inhibition curve with a large enough effect in the signal ratio, with a control signal flat, not every such curve was filed as active; the % refers to the signal ratio;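 further: cells stimulated with 9-cis-retinoic acid as agonist; on the % scale 0 is the no-effect control and ±100 the full control effect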); details: HEK293T RXRa-UAS-bla, beta-lactamase ratio, antagonist mode; measured here: W530 green channel, cytotoxicity proxy
How it was run: (§1)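 Beta-lactamase reporter inhibition, read as CCF4 fluorescence ratio (ex 405, em 460/530 nm) after 2 h at RT. HEK293T UAS-bla cells, 2500/well, were stimulated with 9-cis-RA at 500 or 100 nM final alongside test compound for 18 h at 37 C.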

[19] = target: Retinoic acid receptor RXR-alpha (Homo sapiens) (UniProt P19793); assay: as above; details: HEK293T RXRa-UAS-bla, beta-lactamase ratio, antagonist mode
Retinoic acid receptor RXR-alpha (Homo sapiens), sequence (P19793 whole entry, looked up): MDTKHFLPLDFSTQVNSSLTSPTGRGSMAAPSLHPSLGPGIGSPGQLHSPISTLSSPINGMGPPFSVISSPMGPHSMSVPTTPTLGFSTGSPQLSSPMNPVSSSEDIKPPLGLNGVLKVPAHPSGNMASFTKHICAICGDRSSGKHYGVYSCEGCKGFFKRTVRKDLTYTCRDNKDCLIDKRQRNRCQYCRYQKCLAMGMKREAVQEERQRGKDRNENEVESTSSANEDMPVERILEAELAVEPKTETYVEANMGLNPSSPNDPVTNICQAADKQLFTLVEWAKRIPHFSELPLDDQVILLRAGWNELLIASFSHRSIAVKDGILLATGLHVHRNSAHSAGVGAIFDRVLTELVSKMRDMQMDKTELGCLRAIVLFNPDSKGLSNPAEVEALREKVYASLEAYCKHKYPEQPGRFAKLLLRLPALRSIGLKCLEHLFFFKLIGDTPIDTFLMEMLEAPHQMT
How it was run: as §1

[20] = qHTS assay for environmental chemicals that activate the Aryl hydrocarbon Receptor (AhR) signaling pathway (AID 651777); details: 1A2-DRE human hepatoma cells, luciferase, 24 h; activation: stronger effect = higher value; further: nearly all actives have a fitted effect of over 15% in size; further: potency means the concentration at half of the fitted maximal effect; on activation: % of control where 0% means no effect
How it was run: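 Human hepatoma 1A2-DRE cells stably carrying a DRE/CYP1A2 promoter–luciferase reporter, 1,200 cells/well, exposed to compound 24 hr at 37 C. Luciferase read by One-Glo luminescence after 30 min at room temperature; increased signal marks AhR activation.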

CC(C)COC(=O)COc1cc(Cl)c(Cl)cc1Cl
-2.2%: max response [18]
inactive: Potency [1] > 92 µM | Potency [2] | Potency [3] | Potency [4] | Potency [5] | Potency [6] | Potency [7] | Potency [8] | Potency [9] | Potency [10] | Potency [11] | Potency [12] | Potency [13] | Potency [14] | Potency [15] | Potency [16] | Potency [17] | max response [19] 8.47% | activation [20] 1.79%

COc1ccc([N+](=O)[O-])cc1N
inactive: Potency [1] > 92 µM | Potency [2] | Potency [3] | Potency [4] | Potency [5] | Potency [6] | Potency [7] | Potency [8] | Potency [9] | Potency [10] | Potency [11] | Potency [12] | Potency [13] | Potency [14] | Potency [15] | Potency [16] | Potency [17] | max response [19] 4.59% and -0.147% | activation [20] 1.04% and 4.76%
0.433% and 4.58%: max response [18]

CCOc1ccc2nc(N)sc2c1
active: Potency [20] 10 µM
-8.45%: max response [18]
inactive: Potency [1] > 92 µM | Potency [2] | Potency [3] | Potency [4] | Potency [5] | Potency [6] | Potency [7] | Potency [8] | Potency [9] | Potency [10] | Potency [11] | Potency [12] | Potency [13] | Potency [14] | Potency [15] | Potency [16] | Potency [17] | max response [19] -7.66%

O=C(O)c1ccc([N+](=O)[O-])cc1
inactive: Potency [1] > 92 µM | Potency [2] | Potency [3] | Potency [4] | Potency [5] | Potency [6] | Potency [7] | Potency [8] | Potency [9] | Potency [10] | Potency [11] | Potency [12] | Potency [13] | Potency [14] | Potency [15] | Potency [16] | Potency [17] | max response [19] 3.05% and 5.55% | activation [20] 0.333% and 2.14%
-8.75% and -3.59%: max response [18]

CCc1ccc(C(c2ccc(CC)cc2)C(Cl)Cl)cc1
-4.78%: max response [18]
inactive: Potency [1] > 92 µM | Potency [2] | Potency [3] | Potency [4] | Potency [5] | Potency [6] | Potency [7] | Potency [8] | Potency [9] | Potency [10] | Potency [11] | Potency [12] | Potency [13] | Potency [14] | Potency [15] | Potency [16] | Potency [17] | max response [19] -8.97% | activation [20] -0.69%

O=CC(=O)c1ccccc1
-7.19%: max response [18]
inactive: Potency [1] > 92 µM | Potency [2] | Potency [3] | Potency [4] | Potency [7] | Potency [8] | Potency [10] | Potency [11] | Potency [12] | Potency [14] | Potency [17] | max response [19] 6.37% | activation [20] 0.568%
